Test results from PubChem BioAssay (EPA / NIEHS).
Calls of active or inactive are those of the source. The calls were made as follows: active = hit-call score of the fitted dose curve at least 0.9, where 1 is the maximum; inactive = score below 0.9.

molecular target: Aryl hydrocarbon receptor (Homo sapiens) (UniProt P35869); assay: ATG_Ahr_CIS: Attagene CIS-FACTORIAL HepG2 Assay for human Aryl Hydrocarbon Receptor (Ahr) (AID 2282930); details: HepG2 AhR cis-factorial reporter transcription; actives raise or lower the signal
Sequence (P35869 whole entry, looked up): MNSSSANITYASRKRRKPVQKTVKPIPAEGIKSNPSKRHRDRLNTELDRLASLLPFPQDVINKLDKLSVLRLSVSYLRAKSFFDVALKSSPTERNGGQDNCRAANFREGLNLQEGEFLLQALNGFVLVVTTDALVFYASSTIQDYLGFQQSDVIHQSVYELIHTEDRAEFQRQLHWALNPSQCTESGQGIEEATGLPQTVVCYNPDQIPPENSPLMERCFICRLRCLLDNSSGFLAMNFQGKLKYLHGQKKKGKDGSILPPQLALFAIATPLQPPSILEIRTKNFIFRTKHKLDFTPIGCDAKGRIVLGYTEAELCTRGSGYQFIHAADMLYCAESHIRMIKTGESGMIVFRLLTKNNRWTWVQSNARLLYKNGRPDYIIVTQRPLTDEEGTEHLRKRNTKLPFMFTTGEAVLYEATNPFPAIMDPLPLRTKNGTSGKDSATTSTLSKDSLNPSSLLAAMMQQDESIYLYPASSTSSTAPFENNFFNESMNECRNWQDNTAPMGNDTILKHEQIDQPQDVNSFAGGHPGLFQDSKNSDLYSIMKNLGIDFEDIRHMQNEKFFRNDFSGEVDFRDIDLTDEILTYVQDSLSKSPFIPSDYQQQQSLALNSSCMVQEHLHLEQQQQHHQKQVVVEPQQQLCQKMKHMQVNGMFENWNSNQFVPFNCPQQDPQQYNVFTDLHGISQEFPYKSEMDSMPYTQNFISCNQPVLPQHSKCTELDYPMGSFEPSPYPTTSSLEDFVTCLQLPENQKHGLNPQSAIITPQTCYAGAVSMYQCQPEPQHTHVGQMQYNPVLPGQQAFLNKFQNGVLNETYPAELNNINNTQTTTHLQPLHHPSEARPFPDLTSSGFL
Protocol: ATG_CIS is a cell-based, multiplexed-readout assay that uses HepG2, a human liver cell line, with measurements taken at 24 hours after chemical dosing in a 24-well plate.ATG_Ahr_CIS is one of 52 assay component(s) measured or calculated from the ATG_CIS assay. It is designed to make measurements of mRNA induction, a form of inducible reporter, as detected with fluorescence intensity signals by Reverse transcription polymerase chain reaction (RT-PCR) and Capillary electrophoresis technology.Data from the assay component ATG_Ahr_CIS was analyzed into 1 assay endpoint. This assay endpoint, ATG_Ahr_CIS, was analyzed with bidirectional fitting relative to DMSO as the negative control and baseline of activity. Using a type of inducible reporter, measures of mRNA for gain or loss-of-signal activity can be used to understand the reporter gene at the transcription factor-level as they relate to the gene AHR. Furthermore, this assay endpoint can be referred to as a primary readout, because this assay has produced multiple assay endpoints where this one serves a reporter gene function. To generalize the intended target to other relatable targets, this assay endpoint is annotated to the dna binding intended target family, where the subfamily is basic helix-loop-helix protein.
Human liver HepG2 cells are transiently transfected with multiple reporter transcription units (MRTUs) in 6-well plates using FuGene 6 reagent (Roche; 3 ml FuGene/1 mg DNA). The MRTU constructs are regulated by a cis-regulating element (promoter). […] A major difference between the CIS and TRANS system is that in CIS activities of endogenous TFs are measured, whereas the TRANS assay evaluates changes in activities of exogenous, chimeric NR-Gal4 proteins. […] At the end of 24 hour incubation, total RNA was isolated using TriZol reagent (Invitrogen). The isolated RNA is then reverse-transcribed using oligo(dT) primer and Mo-MLV reverse transcriptase (Invitrogen) with DNAse I (Ambion) treatment for 30 min. The one-tenth of the produced cDNA was amplified by PCR using Taq DNA polymerase (Invitrogen) and two reporter sequence-specific primers. The PCR products were fluorescently labeled by primer extension with 6-arboxyfluorescein (6-FAM) 5'-labeled reporter sequence-specific primer (2 min at 95 C, 20 s at 68 C and 10 min at 72 C) and these products were digested with 5U of HpaI (New England Biolabs) for 2h at 37 C. […] The raw capillary electrophoresis data was processed using Attagraph software (Attagene).

Row | Structure (SMILES) | outcome | AC50
1 | CN(C)C(C)(C)CO | inactive | 
2 | OCCC(O)CO (stereo not given) | inactive | 
3 | OC(O)C(F)(F)C(F)(F)F | inactive | 
4 | c1ccc(C[P+](c2ccccc2)(c2ccccc2)c2ccccc2)cc1 | inactive | 
5 | CCOCOCC | inactive | 
6 | OCC(O)CC(F)(F)C(F)(F)C(F)(F)C(F)(F)C(F)(F)C(F)(F)C(F)(F)C(F)(F)F (stereo not given) | inactive | 
7 | CC(C)Nc1ccc(NC(C)C)c2c1C(=O)c1ccccc1C2=O |  | 3.35 µM (active)
8 | CCc1cc(Cc2cc(CC)c(N)c(CC)c2)cc(CC)c1N | inactive | 
9 | CCCCCCCC/C=C\CCCCCCCC(=O)N(C)CC(=O)O | inactive | 
10 | CC(C)(C)c1cc(CCC(=O)OCC(COC(=O)CCc2cc(C(C)(C)C)c(O)c(C(C)(C)C)c2)(COC(=O)CCc2cc(C(C)(C)C)c(O)c(C(C)(C)C)c2)COC(=O)CCc2cc(C(C)(C)C)c(O)c(C(C)(C)C)c2)cc(C(C)(C)C)c1O | inactive | 
11 | OCCCc1cccnc1 | inactive | 
12 | FC(F)(F)C(F)(F)C(F)(F)C(F)(F)C(F)(F)C(F)(F)CC[Si](Cl)(Cl)Cl | inactive | 
13 | OCCCCl | inactive | 
14 | CCCC(=O)OCC(COC(=O)CCC)OC(=O)CCC | inactive | 
15 | CC(=O)C=O | inactive | 
16 | CCC(C)CO (stereo not given) | inactive | 
17 | CCOC(OCC)OCC |  | 31.6 µM (active)
18 | CC(C)OC(=O)COc1ccc(Cl)cc1Cl | inactive | 
19 | F[Si-2](F)(F)(F)(F)F | inactive | 
20 | NCC(F)(F)C(F)(F)C(F)(F)C(F)(F)C(F)(F)C(F)(F)C(F)(F)C(F)(F)F | inactive | 

Row | Structure (SMILES) | outcome | AC50
21 | CC(C)(C)c1cc(CCC(=O)NCCCCCCNC(=O)CCc2cc(C(C)(C)C)c(O)c(C(C)(C)C)c2)cc(C(C)(C)C)c1O | inactive | 
22 | CSc1ccc(Cl)cc1 | inactive | 
23 | CCCCCCCCCc1ccc(OCCO)cc1 | inactive | 
24 | C=C(C)C(=O)OCC(F)(F)C(F)(F)C(F)(F)C(F)F | inactive | 
25 | C=C(C)CCCC | inactive | 
26 | Cc1cc(=O)[nH]c(C(C)C)n1 | inactive | 
27 | O=C1OC(=O)c2ccc3c4c(ccc1c24)C(=O)OC3=O | inactive | 
28 | CC(C)C(=O)OCc1ccccc1 | inactive | 
29 | CC(=O)c1ccccc1N | inactive | 
30 | NC(=O)C(F)(F)C(F)(F)C(F)(F)F | inactive | 
31 | OCCCCC(F)(F)C(F)(F)C(F)(F)C(F)(F)F | inactive | 
32 | CN1CN(C)CN(C)C1 | inactive | 
33 | NC(O)(C(F)(F)F)C(F)(F)F |  | 126 µM (active)
34 | O=C(c1ccccc1)c1ccc(O)cc1O | inactive | 
35 | CCOC(=O)CCC(C)=O | inactive | 
36 | CC(O)C#CC(C)O (stereo not given) |  | 72.8 µM (active)
37 | O=S(=O)(O)CCC(F)(F)C(F)(F)C(F)(F)C(F)(F)F | inactive | 
38 | NCC(F)(F)C(F)(F)C(F)(F)C(F)(F)C(F)(F)C(F)(F)F | inactive | 
39 | O=c1cccc[nH]1 | inactive | 
40 | C=CC(=O)OCCC(F)(F)C(F)(F)C(F)(F)C(F)(F)F | inactive | 
